# Source: PubChem BioAssay (NCATS)
# Records with an inconclusive call do not appear. Where a call stands in place of a potency, no number is given. Calls of active or inactive are those of the source. Unless noted, the call rests on the fitted dose curve; in most records, active means well fitted curve in the direction sought with a large enough effect; inconclusive means small, poorly fitted or top-dose-only effect, or another doubt; inactive means no such curve, though single readings can be large; an effect the other way counts as inactive or inconclusive. Residues, ends and D or L forms follow the SMILES beside them. *: point of attachment. Cbz = O=C(OCc1ccccc1)*
# Legend:
# [1] = biological target: alpha-glucosidase (Oryza sativa, rice) (UniProt Q653V4); assay: Counterscreen for Glucocerebrosidase Inhibitors: qHTS Assay for Rice alpha-Glucosidase at pH 5.0 (AID 997)
# Method in brief: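 Endpoint fluorogenic assay at pH 5.0: compounds (0.7 nM to 77 uM) titrated against 4 nM rice enzyme and 400 uM 4-MU-alpha-glucoside for 20 min at room temperature; NaOH/glycine stop, read ex 365/em 440 nm, Hill-fitted AC50.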
# [2] = biological target: DNA repair nuclease/redox regulator APEX1 (Homo sapiens) (UniProt P27695); assay: qHTS Validation Assay for Inhibitors of the Human Apurinic/apyrimidinic Endonuclease 1 (APE1) (AID 1705; further: potency means the concentration at half of the fitted maximal effect)
# Method in brief: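 Substrate: 50 nM final fluorophore/quencher THF-abasic duplex. Enzyme preincubated with compounds 15 min, RT. Progress derived from fluorescence difference, third minus first kinetic read.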
# [3] = Counterscreen for APE1 Inhibitors: Fluorescent Dye Displacement Validation Assay (AID 1707)
# Method in brief: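 Endpoint fluorescence read at 480 nm excitation / 540 nm emission; DNA-binding compounds lower signal by displacing 250 nM Thiazole Orange from 50 nM dsDNA containing a tetrahydrofuran abasic site, Tris-HCl pH7.5 buffer with NaCl and MgCl2.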
# [4] = qHTS for differential inhibitors of proliferation of Plasmodium falciparum line GB4 (AID 1816); conditions: Potency: Plasmodium falciparum GB4 proliferation inhibition;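 further: parasite growth measured after 72 h incubation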; further: potency means the concentration at half of the fitted maximal effect
# [5] = qHTS for differential inhibitors of proliferation of Plasmodium falciparum line D10 (AID 1877);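 further: parasites grown with compound for 72 h before DNA staining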; further: potency means the concentration at half of the fitted maximal effect
# [6] = qHTS for differential inhibitors of proliferation of Plasmodium falciparum line W2 (AID 1883); conditions: Potency: Plasmodium falciparum W2 proliferation inhibition;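 further: parasites grown with compound for 72 h before lysis and staining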; further: potency means the concentration at half of the fitted maximal effect
# [7] = biological target: Ferritin light chain (Equus caballus) (UniProt P02791); assay: qHTS Validation Assay for Identification of Novel General Anesthetics (AID 2323); further: series mostly up to about 77 µM
# Method in brief: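 Normalized fluorescence response, scaled between free 1-AMA and 1-AMA/apoferritin complex, fitted to a four-parameter Hill equation for concentration-effect values. Binding mix: 10 uM horse-spleen apoferritin, 50% saturated 1-AMA in PBS; read 380/535 nm after 10 min.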
# [8] = biological target: ATP-dependent DNA helicase Q1 (Homo sapiens) (UniProt P46063); assay: qHTS Validation Assay for Inhibitors of RecQ-Like Dna Helicase 1 (RECQ1) (AID 2353)
# Method in brief: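 RECQ1T1 50 nM; forked duplex (20 bp + 30-nt ss tails) 200 nM, ATP 2 mM final; pH 8.0, 2 mM MgCl2, 2.5 ug/ml poly(dI-dC); 15 min compound preincubation; discontinuous kinetic read over 2 h at RT.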
# [9] = qHTS for differential inhibitors of proliferation of Plasmodium falciparum line 7G8 (AID 1815);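 further: parasite growth measured after three days of incubation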; further: potency means the concentration at half of the fitted maximal effect
# [10] = qHTS for differential inhibitors of proliferation of Plasmodium falciparum line HB3 (AID 1886); conditions: Potency: Plasmodium falciparum HB3 proliferation inhibition;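 further: parasites grown with compound for 72 h before SYBR Green readout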; further: potency means the concentration at half of the fitted maximal effect
# [11] = biological target: Endonuclease 4 (Escherichia coli (strain K12)) (UniProt P0A6C1); assay: Counterscreen for APE1 Inhibitors: qHTS Validation Assay for Inhibitors of Endonuclease IV (AID 1708)
# Method in brief: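 Measured as reaction progress, the fluorescence gain between first and third kinetic reads after adding 50 nM TAMRA/BHQ-2 THF duplex to 2 nM enzyme preincubated 15 min with compound; 2 mM MgCl2, pH 7.5.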
# [12] = qHTS for differential inhibitors of proliferation of Plasmodium falciparum line 3D7 (AID 1876); further: potency means the concentration at half of the fitted maximal effect
# [13] = qHTS for differential inhibitors of proliferation of Plasmodium falciparum line Dd2 (AID 1882); conditions: Potency: Plasmodium falciparum Dd2 proliferation inhibition; further: nearly all actives have a fitted effect of over 65% in size; further: potency means the concentration at half of the fitted maximal effect
# Method in brief: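 RBC culture, 0.3% parasitemia / 2.5% Hct final; cpd added by pin tool in DMSO; 72 h, 37 C, 5% CO2; lysis buffer + SYBR Green I, o/n RT dark; FI 485/535; norm. to artemisinin 0.29 uM and DMSO.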
# [14] = biological target: RecQ-like DNA helicase BLM (Homo sapiens) (UniProt P54132); assay: qHTS Validation Assay for Inhibitors of Bloom's syndrome helicase (BLM) (AID 2364)
# Method in brief: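 BLM 50 nM in 25 mM Tris-HCl pH 8.0, 5 mM NaCl, 2 mM MgCl2, 1 mM DTT, 0.01% Tween-20, 2.5 ug/ml poly(dI-dC); 15 min cpd preinc, RT. Start: 200 nM forked DNA + 2 mM ATP (final). TAMRA read, 2 reads 2 h apart.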
# [15] = qHTS Assay for Modulators of Human Peripheral Myelin Protein 22 (PMP22) Expression/Activity (AID 1967; active means well fitted curve in the direction sought with a large enough effect in the signal ratio; the % refers to the signal ratio)
# Method in brief: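 Engineered MSC80 cells, Pmp22-promoter green and EF-alpha red luciferase reporters; 24h compound treatment at 37 °C. Concentration-response fits on green, red and ratio signals, each overlap-corrected, with %Activity normalized to untreated wells.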
# Sequence of ATP-dependent DNA helicase Q1 (Homo sapiens) (P46063 whole entry, looked up): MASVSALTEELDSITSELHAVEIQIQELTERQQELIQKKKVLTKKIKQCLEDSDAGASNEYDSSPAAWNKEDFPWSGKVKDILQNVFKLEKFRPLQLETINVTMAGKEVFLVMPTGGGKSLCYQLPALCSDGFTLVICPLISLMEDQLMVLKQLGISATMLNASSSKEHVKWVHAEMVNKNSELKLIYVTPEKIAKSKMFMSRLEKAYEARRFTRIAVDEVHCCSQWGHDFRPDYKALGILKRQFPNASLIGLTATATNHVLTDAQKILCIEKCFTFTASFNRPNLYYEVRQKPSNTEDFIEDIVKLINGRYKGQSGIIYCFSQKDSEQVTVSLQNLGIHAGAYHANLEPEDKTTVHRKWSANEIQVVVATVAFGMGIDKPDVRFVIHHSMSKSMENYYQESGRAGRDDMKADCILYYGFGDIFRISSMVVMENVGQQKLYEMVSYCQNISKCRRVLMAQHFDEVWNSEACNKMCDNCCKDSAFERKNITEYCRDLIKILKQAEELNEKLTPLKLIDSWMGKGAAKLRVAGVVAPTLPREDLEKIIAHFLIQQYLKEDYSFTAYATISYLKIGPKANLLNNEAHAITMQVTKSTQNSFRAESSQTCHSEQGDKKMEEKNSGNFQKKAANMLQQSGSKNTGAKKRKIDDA
# Sequence of RecQ-like DNA helicase BLM (Homo sapiens) (P54132 whole entry, looked up): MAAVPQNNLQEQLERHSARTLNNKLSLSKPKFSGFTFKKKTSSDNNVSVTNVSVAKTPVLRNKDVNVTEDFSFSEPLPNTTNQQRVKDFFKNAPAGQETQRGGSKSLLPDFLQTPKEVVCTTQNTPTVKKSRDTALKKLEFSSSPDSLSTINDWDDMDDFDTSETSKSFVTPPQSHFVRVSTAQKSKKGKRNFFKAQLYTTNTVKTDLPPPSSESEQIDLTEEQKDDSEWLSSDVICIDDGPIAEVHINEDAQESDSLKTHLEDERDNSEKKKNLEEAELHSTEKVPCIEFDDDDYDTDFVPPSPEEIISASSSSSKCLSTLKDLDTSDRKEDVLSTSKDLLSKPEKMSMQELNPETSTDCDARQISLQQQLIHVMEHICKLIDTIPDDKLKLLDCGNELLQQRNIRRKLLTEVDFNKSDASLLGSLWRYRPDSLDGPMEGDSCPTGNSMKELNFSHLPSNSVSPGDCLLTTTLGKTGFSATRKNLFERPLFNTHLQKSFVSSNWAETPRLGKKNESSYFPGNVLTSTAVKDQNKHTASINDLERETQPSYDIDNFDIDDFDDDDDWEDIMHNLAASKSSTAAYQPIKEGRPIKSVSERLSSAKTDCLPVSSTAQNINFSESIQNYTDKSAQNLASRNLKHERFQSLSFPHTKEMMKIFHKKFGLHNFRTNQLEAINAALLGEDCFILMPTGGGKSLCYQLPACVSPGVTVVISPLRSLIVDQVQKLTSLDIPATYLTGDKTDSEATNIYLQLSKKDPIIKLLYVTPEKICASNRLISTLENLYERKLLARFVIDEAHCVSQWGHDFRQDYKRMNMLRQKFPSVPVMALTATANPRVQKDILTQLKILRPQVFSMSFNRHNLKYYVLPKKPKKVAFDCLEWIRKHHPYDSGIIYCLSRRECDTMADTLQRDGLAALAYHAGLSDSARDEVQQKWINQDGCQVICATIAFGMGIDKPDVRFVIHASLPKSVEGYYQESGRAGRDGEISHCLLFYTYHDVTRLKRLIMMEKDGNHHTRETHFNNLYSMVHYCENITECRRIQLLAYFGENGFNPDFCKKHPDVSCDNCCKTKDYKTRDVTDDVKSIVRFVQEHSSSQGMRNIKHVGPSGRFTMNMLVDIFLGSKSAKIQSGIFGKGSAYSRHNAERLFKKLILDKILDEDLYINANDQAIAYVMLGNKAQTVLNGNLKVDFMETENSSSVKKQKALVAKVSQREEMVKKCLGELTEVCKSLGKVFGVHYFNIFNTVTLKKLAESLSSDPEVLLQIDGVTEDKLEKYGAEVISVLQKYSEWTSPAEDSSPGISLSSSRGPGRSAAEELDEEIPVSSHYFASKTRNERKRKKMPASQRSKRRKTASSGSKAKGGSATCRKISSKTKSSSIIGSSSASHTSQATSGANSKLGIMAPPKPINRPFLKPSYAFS
# Sequence of Ferritin light chain (Equus caballus) (P02791 2-175 limits assumed): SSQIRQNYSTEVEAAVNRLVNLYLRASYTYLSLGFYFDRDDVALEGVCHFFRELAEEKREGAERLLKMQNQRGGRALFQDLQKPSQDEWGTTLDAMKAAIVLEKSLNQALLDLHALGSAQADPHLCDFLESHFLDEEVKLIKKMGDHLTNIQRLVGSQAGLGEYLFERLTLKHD
# Sequence of DNA repair nuclease/redox regulator APEX1 (Homo sapiens) (P27695 whole entry, looked up): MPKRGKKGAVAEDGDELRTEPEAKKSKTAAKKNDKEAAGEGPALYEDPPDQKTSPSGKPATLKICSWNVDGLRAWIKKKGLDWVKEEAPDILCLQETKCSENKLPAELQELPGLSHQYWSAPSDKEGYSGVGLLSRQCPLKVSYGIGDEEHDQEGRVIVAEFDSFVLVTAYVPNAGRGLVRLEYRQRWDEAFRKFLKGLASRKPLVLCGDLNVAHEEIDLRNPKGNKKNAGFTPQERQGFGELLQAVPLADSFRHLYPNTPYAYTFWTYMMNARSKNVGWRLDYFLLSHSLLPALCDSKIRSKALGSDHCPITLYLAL
Structure (SMILES),outcome [1],Potency [2],Potency [3],Potency [4],Potency [5],Potency [6],Potency [7],Potency [8],Potency [9],Potency [10],Potency [11],Potency [12],Potency [13],Potency [14],outcome [15]
O=c1ccc2c(OCCCCc3ccccc3)c3ccoc3cc2o1,inactive,inactive,inactive,11.2 µM (active),12.6 µM (active),10 µM (active),inactive,inactive,–,–,–,–,–,–,–
CCCC(=O)NCCc1c2n(c3ccc(OC)cc13)CCCc1ccccc1-2,inactive,inactive,inactive,11.2 µM (active),12.6 µM (active),7.94 µM (active),–,inactive,3.55 µM (active),11.2 µM (active),–,–,–,–,–
O=C(O)c1ccccc1Nc1cccc(OCc2ccc3ccccc3n2)c1,inactive,inactive,inactive,–,inactive,–,inactive,inactive,–,inactive,inactive,inactive,inactive,–,–
O=C1OC(=O)C2C3CCC(O3)C12 (centres undefined),–,inactive,inactive,–,–,–,inactive,inactive,inactive,–,inactive,inactive,inactive,inactive,–
Fc1ccc(CN(C2=NCCN2)c2c(Cl)cccc2Cl)cc1,inactive,inactive,inactive,5.62 µM (active),–,3.55 µM (active),inactive,inactive,6.31 µM (active),–,inactive,11.2 µM (active),7.94 µM (active),inactive,–
O=C(N[C@@H](Cc1ccccc1)C(=O)CCl)OCc1ccccc1,inactive,inactive,inactive,10 µM (active),–,8.91 µM (active),inactive,inactive,8.91 µM (active),14.1 µM (active),–,11.2 µM (active),11.2 µM (active),–,–
Cc1ccccc1/C=C/C1=NCCN1,–,inactive,–,11.2 µM (active),–,12.6 µM (active),inactive,inactive,8.91 µM (active),12.6 µM (active),–,–,–,inactive,–
O=C1Nc2ccc(I)cc2/C1=C/c1cc(Br)c(O)c(Br)c1,inactive,–,inactive,14.1 µM (active),–,15.8 µM (active),–,inactive,8.91 µM (active),10 µM (active),inactive,14.1 µM (active),–,–,–
S=C(S)N1CCCC1,inactive,inactive,inactive,–,–,–,inactive,inactive,–,–,inactive,–,–,inactive,–
CC(C)(C)NCC(O)COc1cccc2[nH]c(=O)[nH]c12 (centres undefined),–,inactive,inactive,inactive,inactive,inactive,inactive,inactive,inactive,inactive,inactive,inactive,inactive,inactive,inactive
CC(C)[C@H](NC(=O)OCc1ccccc1)C(=O)N[C@H](C=O)Cc1ccccc1 (Cbz-Val-Phe-aldehyde),inactive,inactive,inactive,4.47 µM (active),8.91 µM (active),2.82 µM (active),inactive,inactive,7.08 µM (active),5.01 µM (active),inactive,2.82 µM (active),4.47 µM (active),–,–
COc1ccc(NC(=O)c2ccc(-c3ccc(-c4noc(C)n4)cc3C)cc2)cc1N1CCN(C)CC1,inactive,inactive,inactive,3.98 µM (active),2.51 µM (active),3.98 µM (active),inactive,inactive,4.47 µM (active),2.82 µM (active),inactive,2.82 µM (active),5.62 µM (active),inactive,–
NC(=O)c1cc[n+](CC2=C(C(=O)O)N3C(=O)[C@@H](NC(=O)[C@@H](c4ccccc4)S(=O)(=O)[O-])[C@H]3SC2)cc1,–,14.1 µM (active),inactive,inactive,inactive,–,inactive,inactive,inactive,inactive,–,inactive,inactive,inactive,inactive
NC(=Nc1ccccc1)NC(=O)c1nc(Cl)c(N)nc1N,inactive,inactive,–,12.6 µM (active),8.91 µM (active),7.08 µM (active),inactive,inactive,8.91 µM (active),7.94 µM (active),–,3.55 µM (active),inactive,inactive,–
CCCCCCCC/C=C\CCCCCCCC(=O)NCCc1ccc(O)c(O)c1,inactive,inactive,–,11.2 µM (active),–,7.94 µM (active),–,inactive,7.08 µM (active),12.6 µM (active),–,8.91 µM (active),8.91 µM (active),–,–
N#CC(=C(\N)Sc1ccccc1N)/C(C#N)=C(/N)Sc1ccccc1N,–,inactive,inactive,4.47 µM (active),2 µM (active),2.82 µM (active),–,inactive,2.51 µM (active),4.47 µM (active),inactive,3.98 µM (active),7.08 µM (active),–,inactive
Nc1nc2ccc(Cl)cc2c2nc(-c3ccco3)nn12,inactive,inactive,inactive,–,–,–,–,inactive,–,–,inactive,–,–,inactive,–
O=c1oc(Cl)c(Cl)c2ccccc12,inactive,inactive,inactive,inactive,inactive,–,–,inactive,–,inactive,–,inactive,inactive,–,–
COc1ccc2c(c1)c(CC(=O)O)c(C)n2C(=O)c1ccccc1,inactive,inactive,inactive,inactive,inactive,inactive,inactive,inactive,inactive,inactive,inactive,inactive,inactive,–,inactive
CCCCC[C@H](CC(=O)NO)C(=O)N[C@H](C(=O)N1CCC[C@H]1CO)C(C)C,–,inactive,inactive,2 µM (active),1.58 µM (active),2.51 µM (active),inactive,inactive,2.24 µM (active),2.82 µM (active),inactive,1.78 µM (active),3.55 µM (active),inactive,–
CCC1(O)CC2CN(CCc3c([nH]c4ccccc34)[C@@](C(=O)OC)(c3cc4c(cc3OC)N(C)C3[C@]45CCN4CC=C[C@@](CC)([C@@H](OC(C)=O)[C@]3(O)C(=O)OC)[C@H]45)C2)C1 (some centres undefined),–,inactive,–,2.51 µM (active),5.01 µM (active),0.794 µM (active),inactive,inactive,1.12 µM (active),2.82 µM (active),inactive,0.631 µM (active),0.398 µM (active),–,–
NC(N)=N[C@@H](CCC(=O)O)C(=O)O,–,inactive,inactive,inactive,inactive,inactive,inactive,inactive,inactive,inactive,inactive,inactive,inactive,–,–
